Records with an inconclusive call do not appear. Active and inactive are the calls of the source. Unless noted, calls come from the whole dose curve; as a rule, active = well fitted curve in the direction sought with a large enough effect; inconclusive = small, poorly fitted or top-dose-only effect, or another doubt; inactive = no such curve, though single readings can be large; an effect the other way counts as inactive or inconclusive.
What was measured:
[1] = biological target: Cytochrome P450 3A4 (Homo sapiens) (UniProt P08684); test: qHTS Assay for Inhibitors and Substrates of Cytochrome P450 3A4 (AID 884); details: recombinant CYP3A4, Luciferin-PPXE luminescence; series mostly up to 57.1 µM; note: % is set by controls: 0 for no effect and ±100 for the full control effect; nearly all actives have a fitted effect of over 50% in size
Chain of Cytochrome P450 3A4 (Homo sapiens) (P08684 whole entry, looked up): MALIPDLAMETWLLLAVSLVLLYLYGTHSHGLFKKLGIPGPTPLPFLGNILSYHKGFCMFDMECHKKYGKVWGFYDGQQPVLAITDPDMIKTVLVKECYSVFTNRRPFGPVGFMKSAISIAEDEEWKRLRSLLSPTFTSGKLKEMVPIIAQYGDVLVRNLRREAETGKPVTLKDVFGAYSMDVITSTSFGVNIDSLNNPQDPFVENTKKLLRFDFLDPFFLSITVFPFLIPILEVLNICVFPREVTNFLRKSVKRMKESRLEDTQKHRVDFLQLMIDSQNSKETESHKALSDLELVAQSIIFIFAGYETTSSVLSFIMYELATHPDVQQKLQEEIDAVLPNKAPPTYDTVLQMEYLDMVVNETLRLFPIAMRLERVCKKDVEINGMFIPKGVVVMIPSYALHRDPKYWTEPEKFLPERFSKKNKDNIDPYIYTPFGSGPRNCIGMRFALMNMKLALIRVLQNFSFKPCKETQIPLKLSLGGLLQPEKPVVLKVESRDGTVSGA
Procedure, shortened: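 20 nM human CYP3A4 with 25 uM Luciferin-PPXE (at KM) in 200 mM KPO4, preincubated 10 min with compound; NADPH regeneration started a 60 min RT reaction. Luciferin detected by luminescence, normalized to 57 uM ketoconazole as full inhibition.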

[2] = Cell Viability - LYMP2-001 (AID 921); details: LYMP2-001 lymphoblastoid cell viability; series mostly up to 92.2 µM;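 note: cells exposed to compound for 24 h at 37 °C; 0% = DMSO only and full inhibition = tetraoctylammonium bromide control wells; nearly all actives have a fitted effect of over 70% in size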
Procedure, shortened: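 qHTS, 1536-well; lymphoblastoid cells, 24 hr compound, 37 C; ATP by CellTiter-Glo, 30 min RT; luminescence; Hill-fit AC50.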

[3] = MultiTox-Fluor Cytotoxicity Assay - LYMP1-001 - Dead Cells (AID 946); details: LYMP1-001 lymphoblastoid cells, dead-cell protease fluorescence; series mostly up to 92.2 µM;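 note: cells exposed to compound for 16 h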
Procedure, shortened: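 Seed 2500 LYMP1-001 cells/well, incubate 5 hr at 37 C; add compound, 16 hr at 37 C; add MultiTox-Fluor reagent, 60 min RT; read dead-cell fluorescence Ex/Em=485/520. Normalize to DMSO and 15 uM tetraoctylammonium bromide.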

[4] = MultiTox-Fluor Cytotoxicity Assay - LYMP1-001 - Live Cells (AID 947); details: LYMP1-001 lymphoblastoid cells, live-cell protease fluorescence viability; series mostly up to 92.2 µM;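 note: 0% = DMSO only and full inhibition = tetraoctylammonium bromide control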
[5] = Cell Viability - LYMP1-002 - Assay at 16 hr (AID 948); details: LYMP1-002 lymphoblastoid cell viability; series mostly up to 92.2 µM;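 note: 0% = DMSO alone and full effect = 92 µM tetraoctylammonium bromide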
Procedure, shortened: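 Acute cytotoxicity is scored as a concentration-dependent fall in intracellular ATP in a human lymphoblastoid line (LYMP1-002) after 16 hr compound exposure at 37 C, measured by luciferase luminescence.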

[6] = MultiTox-Fluor Cytotoxicity Assay - LYMP1-002 - Live Cells (AID 955); details: LYMP1-002 lymphoblastoid live-cell protease fluorescence viability; series mostly up to 46.1 µM;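 note: cells exposed to compound for 16 hours; % is set by controls: 0 for no effect and ±100 for the full control effect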
Procedure, shortened: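 Cytotoxicity in the human lymphoblastoid line LYMP1-002 is measured as loss of live-cell protease activity after 16 h treatment in complete culture medium. AC50 is derived from Hill-equation fits of qHTS concentration-response data.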

[7] = MultiTox-Fluor Cytotoxicity Assay - LYMP1-003 - Dead Cells (AID 961); details: LYMP1-003 lymphoblastoid cells, dead-cell protease fluorescence; series mostly up to 92.2 µM;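 note: cells exposed to compound for 16 h at 37 °C; nearly all actives have a fitted effect of over 70% in size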
Procedure, shortened: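 LYMP1-003 lymphoblastoid, 2500 cells/well, 5 hr settle then 16 hr cpd at 37 C; MultiTox-Fluor reagent 60 min RT; Ex/Em 485/520 dead-cell signal; norm. DMSO = 0%, 15 uM tetraoctylammonium bromide = 100%; Hill AC50.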

[8] = biological target: Cytochrome P450 2C9 (Homo sapiens) (UniProt P11712); test: qHTS Assay for Inhibitors and Substrates of Cytochrome P450 2C9 (AID 883); details: recombinant CYP2C9, luciferin-H luminescence, 60 min; series mostly up to 25.6 µM; note: % is set by controls: 0 for no effect and ±100 for the full control effect; nearly all actives have a fitted effect of over 60% in size
Chain of Cytochrome P450 2C9 (Homo sapiens) (P11712 whole entry, looked up): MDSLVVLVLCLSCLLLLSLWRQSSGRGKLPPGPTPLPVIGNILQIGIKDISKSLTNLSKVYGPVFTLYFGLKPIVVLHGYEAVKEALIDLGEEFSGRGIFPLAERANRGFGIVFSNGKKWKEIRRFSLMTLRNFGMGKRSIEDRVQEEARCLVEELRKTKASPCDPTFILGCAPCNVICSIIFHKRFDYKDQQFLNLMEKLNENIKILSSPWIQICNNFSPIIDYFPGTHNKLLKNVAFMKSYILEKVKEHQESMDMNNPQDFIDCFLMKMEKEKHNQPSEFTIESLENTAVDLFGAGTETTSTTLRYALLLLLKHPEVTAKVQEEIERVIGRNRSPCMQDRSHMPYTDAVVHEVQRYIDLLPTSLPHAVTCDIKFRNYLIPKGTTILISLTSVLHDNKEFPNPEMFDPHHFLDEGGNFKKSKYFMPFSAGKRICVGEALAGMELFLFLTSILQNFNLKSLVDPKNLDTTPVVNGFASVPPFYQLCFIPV
Procedure, shortened: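 Signal: luciferase luminescence reporting luciferin produced by CYP2C9. Conditions: 10nM enzyme, Luciferin-H 100uM at KM, 25mM KPO4, 37C, 60 min NADPH-driven reaction. Reference: 57uM sulphaphenazole as 100% inhibition.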

[9] = biological target: Cytochrome P450 2C19 (Homo sapiens) (UniProt P33261); test: qHTS Assay for Inhibitors and Substrates of Cytochrome P450 2C19 (AID 899); details: recombinant CYP2C19, luciferin-H EGE luminescence; series mostly up to 25.6 µM; note: % is set by controls: 0 for no effect and ±100 for the full control effect; nearly all actives have a fitted effect of over 60% in size
Chain of Cytochrome P450 2C19 (Homo sapiens) (P33261 whole entry, looked up): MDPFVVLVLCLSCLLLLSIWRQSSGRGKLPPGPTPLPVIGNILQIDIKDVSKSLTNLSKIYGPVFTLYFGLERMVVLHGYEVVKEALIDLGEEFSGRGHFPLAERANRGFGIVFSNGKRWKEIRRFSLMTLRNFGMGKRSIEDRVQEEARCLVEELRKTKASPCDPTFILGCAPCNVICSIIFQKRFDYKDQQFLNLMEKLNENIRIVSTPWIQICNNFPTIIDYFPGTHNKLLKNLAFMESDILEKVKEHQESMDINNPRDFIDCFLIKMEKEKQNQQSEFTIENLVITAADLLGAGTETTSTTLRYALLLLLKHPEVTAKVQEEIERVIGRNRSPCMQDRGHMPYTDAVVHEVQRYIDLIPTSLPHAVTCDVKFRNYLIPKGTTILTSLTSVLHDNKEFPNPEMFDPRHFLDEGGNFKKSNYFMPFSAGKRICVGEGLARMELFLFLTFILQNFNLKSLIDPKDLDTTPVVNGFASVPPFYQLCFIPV
Procedure, shortened: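 Signal comes from luciferase acting on luciferin released by CYP2C19-mediated hydroxylation of Luciferin-H EGE, 10uM (KM). Assay mix: 5nM enzyme, 50mM KPO4; 60 min at 37C with NADPH regeneration. Data normalized against 57uM ketoconazole.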

[10] = biological target: Cytochrome P450 2D6 (Homo sapiens) (UniProt P10635); test: qHTS Assay for Inhibitors and Substrates of Cytochrome P450 2D6 (AID 891); details: recombinant CYP2D6, luciferin-ME EGE luminescence; series mostly up to 57.1 µM;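 note: luciferin methyl ether substrate demethylated by CYP2D6 with NADPH regeneration; % is set by controls: 0 for no effect and ±100 for the full control effect; nearly all actives have a fitted effect of over 60% in size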
Chain of Cytochrome P450 2D6 (Homo sapiens) (P10635 whole entry, looked up): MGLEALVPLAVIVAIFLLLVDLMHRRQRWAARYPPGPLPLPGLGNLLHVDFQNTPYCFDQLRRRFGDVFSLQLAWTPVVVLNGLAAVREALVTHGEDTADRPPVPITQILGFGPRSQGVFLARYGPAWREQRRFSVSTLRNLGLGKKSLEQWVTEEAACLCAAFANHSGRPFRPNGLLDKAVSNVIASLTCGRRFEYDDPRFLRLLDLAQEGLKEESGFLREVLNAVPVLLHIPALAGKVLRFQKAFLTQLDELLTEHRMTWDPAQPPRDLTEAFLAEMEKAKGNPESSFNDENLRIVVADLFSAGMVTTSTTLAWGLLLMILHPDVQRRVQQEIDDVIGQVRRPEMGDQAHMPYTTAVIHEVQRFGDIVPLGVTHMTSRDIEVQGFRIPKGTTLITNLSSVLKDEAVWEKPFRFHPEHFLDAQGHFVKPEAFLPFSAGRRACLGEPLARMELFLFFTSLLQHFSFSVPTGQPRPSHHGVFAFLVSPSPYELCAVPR
Procedure, shortened: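 Human CYP2D6 (5 nM) with 30 uM Luciferin-ME EGE (at Km) in 100 mM KPO4, compound preincubated 10 min, then NADPH regeneration system for 60 min at room temperature. Luciferin read by luminescence; normalized to 1.43 uM quinidine.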

[11] = Confirmation and Secondary Assay for Modulators of Hemoglobin Beta Chain Splicing at IVS2 654 locus (AID 910); details: HeLa EGFP-654 splicing reporter, GFP fluorescence, 48 h; series mostly up to 46.1 µM;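 note: HeLa cells stably carrying EGFP split by mutant beta-globin IVS2-654 intron; % of control where 0% means no effect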
Procedure, shortened: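 HeLa cells stably expressing EGFP interrupted by β-globin IVS2-654 intron, seeded overnight in Opti-MEM/2% FCS, then treated 2 days at 37 °C. Restored splicing read as total peak GFP intensity per well by laser scanning cytometry (488 nm excitation, 500–520 nm emission); 500 nM antisense PNA as control.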

[12] = Confirmation and Secondary Assay for Modulators of Hemoglobin Beta Chain Splicing at IVS2 705 locus (AID 930); details: HeLa EGFP-705 splicing reporter, GFP fluorescence, 48 h; series mostly up to 46.1 µM;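 note: HeLa cells stably expressing the EGFP-705 splicing reporter; GFP fluorescence per well restored by corrected splicing of the IVS2-705 intron in EGFP; % of control where 0% means no effect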
Procedure, shortened: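 Splice-correction reporter: EGFP cDNA split by beta-globin intron 2 bearing the 705 mutation, stably in HeLa. Compound incubation 2 days, 37C; fluorescent objects 5-250 µm summed per well.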

[13] = biological target: Guanine nucleotide-binding protein G(i) subunit alpha-1 (Homo sapiens) (UniProt P63096); test: qHTS Assay for Inhibitors of RGS12 GoLoco Motif Activity (Green Fluorophore) (AID 879); details: Galphai1/FITC-RGS12 GoLoco peptide, fluorescence polarization; series mostly up to 57.1 µM;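 note: 0% = labeled peptide with Gαi1 and full inhibition = labeled peptide alone without protein; negative values mean loss of peptide binding seen as reduced polarization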
Chain of Guanine nucleotide-binding protein G(i) subunit alpha-1 (Homo sapiens) (P63096 whole entry, looked up): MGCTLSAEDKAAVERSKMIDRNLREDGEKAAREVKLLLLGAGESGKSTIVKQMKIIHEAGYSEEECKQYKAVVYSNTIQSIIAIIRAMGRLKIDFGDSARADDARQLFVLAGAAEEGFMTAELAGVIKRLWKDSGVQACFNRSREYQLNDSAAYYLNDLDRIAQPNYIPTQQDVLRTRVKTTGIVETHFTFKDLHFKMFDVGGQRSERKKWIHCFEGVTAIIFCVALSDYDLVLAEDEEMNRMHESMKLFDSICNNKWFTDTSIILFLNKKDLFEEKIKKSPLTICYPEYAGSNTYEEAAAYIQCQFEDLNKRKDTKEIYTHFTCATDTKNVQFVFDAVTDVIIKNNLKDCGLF
Procedure, shortened: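 Fluorescence polarization assay: 50 nM Gαi1 with 10 nM FITC-labeled RGS12 GoLoco peptide in 10 mM Tris pH 7.5, 150 mM NaCl, 0.1 mM GDP, 0.05% NP40, 10 min at room temperature with compound.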

[14] = biological target: Pyruvate kinase (Leishmania mexicana) (UniProt Q27686); test: qHTS Validation Assay for Inhibitors of Leishmania Mexicana Pyruvate Kinase (AID 945);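 note: 0% = DMSO only neutral control wells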; details: purified L. mexicana pyruvate kinase, enzyme activity, E451W mutant enzyme; series mostly up to 57.5 µM
Chain of Pyruvate kinase (Leishmania mexicana) (Q27686 2-499 E452W): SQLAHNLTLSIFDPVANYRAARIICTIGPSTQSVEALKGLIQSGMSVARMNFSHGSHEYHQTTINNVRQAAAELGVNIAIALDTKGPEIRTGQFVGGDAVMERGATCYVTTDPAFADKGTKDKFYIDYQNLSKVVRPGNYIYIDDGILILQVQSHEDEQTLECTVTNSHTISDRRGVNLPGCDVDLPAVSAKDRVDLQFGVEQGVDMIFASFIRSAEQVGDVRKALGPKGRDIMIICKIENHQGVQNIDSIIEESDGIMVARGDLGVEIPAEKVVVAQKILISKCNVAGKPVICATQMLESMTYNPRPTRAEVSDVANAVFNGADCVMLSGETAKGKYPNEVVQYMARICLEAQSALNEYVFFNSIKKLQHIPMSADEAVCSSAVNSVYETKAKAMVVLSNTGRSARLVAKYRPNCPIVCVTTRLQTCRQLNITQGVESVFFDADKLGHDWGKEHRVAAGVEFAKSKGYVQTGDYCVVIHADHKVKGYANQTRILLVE
Procedure, shortened: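 The enzyme is a highly purified E451W mutant of LmPYK used at 0.2 nM. It converts 0.5 mM PEP and 0.1 mM ADP over 1 h at room temperature; product ATP is quantified by luciferase luminescence relative to DMSO controls.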

[15] = biological target: Pyruvate kinase PKM (Homo sapiens) (UniProt P14618); test: qHTS Assay for Activators of Human Muscle Pyruvate Kinase (AID 954; active = well fitted curve in the direction sought with a large enough effect, not every such curve was filed as active;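 note: 0% = uninhibited enzyme and -100% = no enzyme or full thiadiazolimine inhibition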); details: purified human muscle pyruvate kinase, luciferase-coupled luminescence, 1 h; series mostly up to 57.5 µM
Chain of Pyruvate kinase PKM (Homo sapiens) (P14618 whole entry, looked up): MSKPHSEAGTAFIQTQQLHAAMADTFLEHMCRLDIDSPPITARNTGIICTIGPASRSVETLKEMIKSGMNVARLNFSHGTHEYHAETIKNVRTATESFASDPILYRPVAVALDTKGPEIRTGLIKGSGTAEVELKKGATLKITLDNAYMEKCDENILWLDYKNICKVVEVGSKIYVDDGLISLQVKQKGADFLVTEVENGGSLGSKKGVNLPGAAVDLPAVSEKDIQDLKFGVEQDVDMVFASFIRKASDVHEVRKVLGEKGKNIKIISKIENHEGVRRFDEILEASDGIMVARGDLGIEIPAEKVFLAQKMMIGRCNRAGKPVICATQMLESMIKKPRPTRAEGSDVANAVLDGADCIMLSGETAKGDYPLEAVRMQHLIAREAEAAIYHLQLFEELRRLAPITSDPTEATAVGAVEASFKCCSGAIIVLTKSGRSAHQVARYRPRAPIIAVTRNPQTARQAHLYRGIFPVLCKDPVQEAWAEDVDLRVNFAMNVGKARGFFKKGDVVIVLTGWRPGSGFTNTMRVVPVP
Procedure, shortened: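 Reaction: 0.1 nM purified PKM2 with 0.5 mM phosphoenolpyruvate and 0.1 mM ADP, room temperature, 1 h. Readout: luciferase-based ATP luminescence after stop reagent. Activators judged against a 0.3 nM enzyme column.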

[16] = qHTS Assay for Identification of Small Molecule Agonists for Hypoxia Response Element Signaling Pathway (AID 914; active = well fitted activation curve with a large enough effect in the signal ratio, with a control signal flat, not every such curve was filed as active; the % refers to the signal ratio; note: % of control where 0% means no effect); details: ME-180 (cervical carcinoma) HRE-bla reporter, beta-lactamase ratio, CoCl2, 17 h; active compounds read high
Procedure, shortened: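 Cells were plated overnight, pin-dosed with compound in a titration series, co-stimulated with EC50 CoCl2 and incubated 17 hours at 37 degrees Celsius. CCF4 substrate was then loaded, and AC50 values came from the 460nm/530nm ratio.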

[17] = qHTS Assay for Identification of Small Molecule Agonists for Thrombopoietin (TPO) Signaling Pathway (AID 917); details: TPO signaling pathway reporter cells, agonist qHTS, stimulated with TPO at its EC50; series mostly up to 38.5 µM; note: % is set by controls: 0 for no effect and ±100 for the full control effect
Procedure, shortened: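 We measured Glycoprotein IIb promoter–luciferase output in IL-3-starved Ba/F3 murine cells expressing the human TPO receptor after 24 hrs at 37 C with compounds and 26 pM TPO.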

[18] = biological target: Muscarinic acetylcholine receptor M1 (Rattus norvegicus) (UniProt P08482); test: qHTS Assay for Antagonists of Acetylcholine Muscarinic M1 Receptor: Kinetic Measurement of Intracellular Calcium Response (AID 943); details: M1-expressing cells, kinetic intracellular calcium fluorescence; series mostly up to 35.3 µM;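 note: Fluo-4 calcium signal as peak divided by basal fluorescence over 4 min; nearly all actives have a fitted effect of over 75% in size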
Chain of Muscarinic acetylcholine receptor M1 (Rattus norvegicus) (P08482 whole entry, looked up): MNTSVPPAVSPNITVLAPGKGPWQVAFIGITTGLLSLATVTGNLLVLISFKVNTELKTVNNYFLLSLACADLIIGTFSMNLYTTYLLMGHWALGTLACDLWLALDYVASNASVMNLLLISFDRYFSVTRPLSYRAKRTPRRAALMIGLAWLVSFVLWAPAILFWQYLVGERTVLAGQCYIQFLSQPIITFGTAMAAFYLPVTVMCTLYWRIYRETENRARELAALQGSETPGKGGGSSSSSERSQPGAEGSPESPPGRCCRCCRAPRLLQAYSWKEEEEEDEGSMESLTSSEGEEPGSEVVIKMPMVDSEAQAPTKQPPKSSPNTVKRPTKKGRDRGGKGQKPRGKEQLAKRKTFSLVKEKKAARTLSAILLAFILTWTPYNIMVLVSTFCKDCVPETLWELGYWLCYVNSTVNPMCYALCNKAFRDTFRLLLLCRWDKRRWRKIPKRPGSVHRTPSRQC
Procedure, shortened: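 Intracellular calcium flux, recorded with Fluo-4 in a kinetic plate reader, served as signal; the response to carbachol at EC80 (100 nM final) was taken as maximal over minimal fluorescence after a 10 min compound pre-incubation in rat M1-CHO cells.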

[19] = biological target: Muscarinic acetylcholine receptor M1 (Rattus norvegicus) (UniProt P08482); test: qHTS Assay for Antagonists of Acetylcholine Muscarinic M1 Receptor: Measurement of IP-One Response (AID 944); details: CHO-M1 cells, IP-One HTRF, antagonist mode; series mostly up to 46.1 µM; note: nearly all actives have a fitted effect of over 75% in size
Procedure, shortened: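 Steps: plate transfected CHO-M1 cells overnight; add test compound, 10 min; add carbachol (200 nM, EC80) in stimulation buffer with LiCl; incubate 30 min; add labelled IP1 tracer and anti-IP1 antibody in lysis buffer; read HTRF after 10 min.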

[20] = biological target: Cytochrome P450 3A4 (Homo sapiens) (UniProt P08684); test: qHTS Assay for Activators of Cytochrome P450 3A4 (AID 885); details: recombinant CYP3A4, Luciferin-PPXE luminescence, 60 min; series mostly up to 57.1 µM; note: nearly all actives have a fitted effect of over 65% in size
Procedure, shortened: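 Steps: enzyme/substrate mix dispensed; compound added, 10 min RT; NADPH regeneration solution added, 60 min RT; luciferin detection buffer stops reaction; 20 min later luminescence measured.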

Nc1ccn([C@H]2CS[C@@H](CO)O2)c(=O)n1
inactive: Potency [1] | Potency [2] | Potency [3] | outcome [4] | outcome [5] | outcome [6] | Potency [7]

IC(I)I
inactive: Potency [1] | Potency [2] | Potency [3] | outcome [4] | outcome [5] | outcome [6] | Potency [7]

CCN(CC)Cc1cc(Nc2ccnc3cc(Cl)ccc23)ccc1O
inactive: outcome [8] | Potency [1] | outcome [9]

O=C(O)CCC(=O)C(=O)O
inactive: outcome [8] | activity change, negative = inhibition [10] 16.8% [at 11.4 µM] | outcome [9] | Potency [2] | Potency [3] | outcome [4] | outcome [5] | outcome [6] | Potency [7]

Oc1cc(O)c2c(c1)OC(c1ccc(O)c(O)c1)C(O)C2 (stereo not given)
inactive: Potency [1] | outcome [11] | outcome [12]

CC1=C(/C=C/C(C)=C/C=C/C(C)=C/C=C/C=C(C)/C=C/C=C(C)/C=C/C2=C(C)CCCC2(C)C)C(C)(C)CCC1
inactive: Potency [1] | outcome [11] | outcome [12]

CC[N+](C)(C)Cc1ccccc1Br
inactive: outcome [13] | outcome [14] | outcome [15]

CN=C(NC#N)Nc1ccc(C2=NNC(=O)C[C@@H]2C)cc1
inactive: outcome [13] | outcome [8] | Potency [10] | outcome [9] | activation [16] 1.72% | outcome [17] | outcome [18] | outcome [19] | outcome [14] | outcome [15]

COc1ccc(CCNC[C@H](O)c2ccc(O)cc2)cc1OC
inactive: outcome [13] | outcome [20] | outcome [17] | outcome [14] | outcome [15]

CCCCCCCC(=O)O
inactive: Potency [1] | Potency [2] | Potency [3] | outcome [4] | outcome [5] | outcome [6] | Potency [7]

CC1=C(/C=C/C(C)=C/C=C/C(C)=C/C=C/C=C(C)/C=C/C=C(C)/C=C/C2=C(C)C(=O)CCC2(C)C)C(C)(C)CCC1=O
inactive: Potency [1] | outcome [11] | outcome [12]

Source: PubChem BioAssay (NCATS)
